Shown is part of a subset that was picked to be rich in hits.
TTR transcr act: increases transthyretin transcription. AID 1117267. 92,000 tested, 1.3% active. SH-SY5Y TTR promoter Gaussia luciferase, luminescence; 100% = recombinant luciferase protein wells. activation, % at 16.7 µM;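 active means activation above the mean of all tested compounds plus 3 SD, cut at about 9.5% in these data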;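 further: cells exposed to compounds for one day before reading; 0% = median of all test compound wells on the plate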
HuH7 TTR inh: counter-screen for TTR activators: TTR transcription inhibitors in HuH7 cells. HuH7 TTR promoter-Gaussia luciferase reporter, luminescence. AID 1117279. 1,100 tested, 4% active. shares compounds with TTR transcr act. inhibition, % at 16.7 µM;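 active means average inhibition above the solvent-only control wells' mean plus 3 SD, cut at about 15% in these data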;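 further: 0% = cells with DMSO only and 100% = cells with inhibitor control FD; inhibitors lower well luminescence so higher value means more inhibition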
TTR act confirm: confirmation of human transthyretin transcription activators | shares compounds with TTR transcr act | SHSY5Y TTR promoter Gaussia luciferase, luminescence; 100% = purified Lucia enzyme wells, no cells | activation, % at 16.7 µM | 1,100 tested, under 10 active;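 active means mean activation above a set limit taken from the earlier primary screen, cut at about 11% in these data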;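 further: 0% = DMSO-treated cells and 100% = recombinant Lucia luciferase without cells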
* hit, by the source's call.

SMILES | TTR transcr act | others
CNc1nc2ccccc2n1CC(=O)c1ccccc1 | 1
COCCOC(=O)C1=C(C)Nc2ncnn2C1c1ccco1 (stereo not given) | 13* | HuH7 TTR inh=-10;TTR act confirm=1
COc1ccc2c(c1)/C(=C\c1cccc(/C=C3/C(=O)Nc4ccc(OC)cc43)n1)C(=O)N2 | -6
NC(=O)CC(NC(=O)Cc1ccc(Cl)cc1)c1ccc(NC2CCCCCC2)c([N+](=O)[O-])c1 (stereo not given) | -2
O=C(CCN1CCOCC1)c1ccc(N2CCCCC2)cc1 | 10.0* | HuH7 TTR inh=-9;TTR act confirm=0
N#CC(=Nc1ccccc1)c1ccccc1 | -1
CCn1c(COc2ccc3c(c2)OCO3)nnc1SCC(=O)O | 13* | HuH7 TTR inh=-5;TTR act confirm=0
CCc1ccccc1NC(=O)c1ccc(OCc2c(C)noc2C)cc1 | 49* | HuH7 TTR inh=-12;TTR act confirm=1
COc1ccc(C2CC(c3ccccc3)=NN2C(=O)CCC(=O)O)cc1 (stereo not given) | 1
COC(=O)[C@]12C[C@H](CC(=O)NCc3cccc4ccccc34)C(=O)N(Cc3ccc4c(c3)OCO4)C1=C[C@H](C(C)C)O[C@@H]2C1CC1 | 0
O=C(CN(C(=O)CNS(=O)(=O)c1ccc(F)cc1)c1cccc(F)c1)NCC1CCCO1 (stereo not given) | -1
Cc1ccccc1C(=O)NCC(=O)c1ccccc1 | 2
O=C(COC(=O)CCSc1ccccc1)Nc1ccc(F)cc1Cl | 0
CCCc1ccc(OCC(=O)NNC(=O)c2cccnc2)cc1 | 1
COc1cc2c(=O)n(CC3CCCO3)c(=O)n(CC(=O)Nc3cccc(Cl)c3)c2cc1OC (stereo not given) | 10* | HuH7 TTR inh=-27;TTR act confirm=0
CC(=O)Nc1ccc(S(=O)(=O)Nc2ccc(C)c([N+](=O)[O-])c2)cc1 | -1
COC(=O)[C@]12C[C@H](CC(=O)NCCc3ccccc3OC)C(=O)N(Cc3ccco3)C1=C[C@H](C1CCCC1)O[C@@H]2C | 3
CC1(C(=O)Nc2ccc3ccccc3c2)CCC(=O)N1C1CCN(Cc2ccccc2)CC1 (stereo not given) | -1
CSC1=NCCN1C(=O)C(C)Oc1ccccc1 (stereo not given) | -1
O=S(=O)(c1cc(Cl)cc(Cl)c1)N1CCN(c2nc(-c3cccs3)nc3ccccc23)CC1 | -2
CN1C2=N[C@@H](c3cccc(C(F)(F)F)c3)CC(=O)N2/C(=C\c2ccccc2)[C@H]1c1ccccc1 | -2
NC(=O)C12NC(Cc3ccccc31)c1ccccc12 (stereo not given) | 0
Cc1cccc(C)c1OCC(=O)Nc1ccc(S(=O)(=O)Nc2ccccn2)cc1 | 17* | HuH7 TTR inh=-4;TTR act confirm=0
O=C(CN1CCOCC1)Nc1ccc(-c2nc3ccccc3[nH]2)cc1 | 1
CSCC(=O)Nc1cc(C)on1 | 8
SMILES | TTR transcr act | others
CCN(c1ccccc1)S(=O)(=O)c1ccc(F)cc1 | 1
Cn1cccc1CC(=O)N/N=C/C=C/c1ccccc1 | 4
Nn1c(-c2ccccc2)nc2ccccc2c1=O | 3
C[C@H]1[C@H](NCc2cccnc2)CC[C@@]23CCCN2C(=O)CCC[C@@H]13 | 1
CC(C)CN(C(=O)c1cccc(Cl)c1)c1c(N)n(CC(C)C)c(=O)[nH]c1=O | 5
COc1ccc2c(CN3CCN(c4ccccc4F)CC3)cc(=O)oc2c1 | 0
Cc1ccc2c(n1)sc1c(-c3ccccc3)c(C#N)c(N)nc12 | 0
O=S1(=O)CCOC[C@H](Cc2ccccc2)N1Cc1cccc(F)c1 | 0
COc1ccc(NC(=O)CCc2c(C)nn(-c3ccc(N4CCOCC4)nn3)c2C)cc1 | 12* | HuH7 TTR inh=-6;TTR act confirm=1
COc1ccccc1CN(CC(=O)NCc1ccco1)C(=O)CNS(=O)(=O)c1ccc(C)cc1 | 12* | HuH7 TTR inh=-11;TTR act confirm=-1
CCOC(=O)c1[nH]c2ccc(OC)cc2c1NC(=O)CCN1CCSCC1 | 6
COC(=O)[C@]12C[C@H](CC(=O)NCc3cccc(C(F)(F)F)c3)C(=O)N(Cc3ccco3)C1=C[C@H](COCc1ccccc1)O[C@@H]2C | 0
Cn1nnnc1SCC(=O)N1CCCc2ccccc21 | 2
C#CCNC(=O)C[C@H]1C(=O)N(CCCOC)C2=CCCCC[C@]21C(=O)OC | 0
COCCCNCCCCOc1ccc(OCc2ccccc2)cc1 | 34* | HuH7 TTR inh=-11;TTR act confirm=0
COc1ccc(-n2c(SCC(=O)Nc3nccs3)nc3c(c2=O)SCC3)cc1 | 2
O=C(NCCc1c[nH]c2ccccc12)OCc1cn(-c2ccc(F)cc2F)nn1 | 4
COC(=O)c1cc(-c2cnc(OC)nc2OC)c(=O)n2c1CCC2 | 0
O=C(C[C@H]1C/C=C\CC[C@@H](Cc2ccc(F)cc2)C(=O)OC[C@H]2CCCN2C1=O)NCCO | 0
COc1cc2cc(CN(CCO)C(=O)c3cccs3)c(=O)[nH]c2cc1OC | 33* | HuH7 TTR inh=-11;TTR act confirm=0
CCN1C(=O)N(c2cccc3ccccc23)C(C)=CC1(C)C | 28* | HuH7 TTR inh=-6;TTR act confirm=-1
COc1ccccc1C(=O)C1CCCN(C(=O)c2cc(CC(C)C)nc(C)n2)C1 (stereo not given) | 19* | HuH7 TTR inh=-15;TTR act confirm=0
CC(c1ccccc1C(O)(c1ccccc1)c1ccccc1)N(C)C (stereo not given) | 2
COc1cc2c(=O)n(CC3CCCO3)c(=O)n(CC(=O)Nc3ccc(F)cc3F)c2cc1OC (stereo not given) | 0
COCCCNCCCCOc1ccccc1-c1ccccc1 | 1
SMILES | TTR transcr act | others
Cc1ccc(S(=O)(=O)n2c(N)nc3cc(C)c(C)cc32)cc1 | 2
O=C(C[C@H]1CC[C@H](NC(=O)Nc2ccccc2F)[C@@H](CO)O1)NCc1ccc(-c2ccccc2)cc1 | -1
COc1ccccc1N(CC(=O)NCC1CCCO1)C(=O)CNS(=O)(=O)c1ccc(C)cc1 (stereo not given) | 13* | HuH7 TTR inh=-9;TTR act confirm=1
CCOC(=O)C1=CCN(S(=O)(=O)c2ccc(Cl)cc2)C1c1ccc(Cl)c(Cl)c1 (stereo not given) | -1
CN=C1NC(=O)/C(=C\c2cc(C)n(-c3ccccc3F)c2C)S1 | 3
Cc1cccc(C)c1NC(=S)N(Cc1ccccc1)Cc1cccs1 | 0
O=C(CCN1C(=O)c2ccccc2C1=O)Nc1nc2ccccc2s1 | -1
N#Cc1ccc(OCC(=O)N[C@@H](Cc2ccccc2)c2nc3ccccc3[nH]2)cc1 | 2
COc1ccc(CN(C)CC(=O)Nc2ccccc2C(F)(F)F)cc1 | -1
CCCCn1c(SCC(=O)Nc2oc(C)c3c(C)n[nH]c(=O)c23)nc2cc(S(N)(=O)=O)ccc21 | 1
Cc1ccc(S(=O)(=O)NC[C@H]2CN(S(=O)(=O)c3ccc(C)cc3)[C@@H](Cc3ccccc3)CO2)cc1 | -2
COc1ccccc1C(=O)C1CCCN(C(=O)c2ccc3c(c2)OCCO3)C1 (stereo not given) | 1
CCCCN1CC[C@H](C)Oc2cc(Br)ccc2S1(=O)=O | 7
CCCNC(=O)Cn1c(-c2ccc(F)cc2)cc(C(=O)OCC)c1C | 1

Screens deposited in PubChem by The Scripps Research Institute Molecular Screening Center.
